From PubChem BioAssay
Compounds with a hit are over-represented: about 4.5% of the library has one in this group of screens.
Rpn11 block – blocks the human proteasome subunit Rpn11; O00487; human 26S proteasome, Ub4-pepOG fluorescence polarization; 20S core pre-blocked with epoxomicin; inhibition, % at 20 µM; 0.59% of 360,000 active; AID 588493;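 active = inhibition at 20 µM, scaled to each plate's controls, above about 33%, limit read from the data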
Target sequence (O00487 whole entry, looked up): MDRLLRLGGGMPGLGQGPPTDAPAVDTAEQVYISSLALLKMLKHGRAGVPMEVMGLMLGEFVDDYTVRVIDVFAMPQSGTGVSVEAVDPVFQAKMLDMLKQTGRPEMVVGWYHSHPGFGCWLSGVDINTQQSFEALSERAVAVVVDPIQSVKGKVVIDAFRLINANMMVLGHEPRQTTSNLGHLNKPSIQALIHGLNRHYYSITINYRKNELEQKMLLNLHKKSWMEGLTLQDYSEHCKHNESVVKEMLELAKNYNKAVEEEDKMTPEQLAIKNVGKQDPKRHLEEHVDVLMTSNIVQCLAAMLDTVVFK
dFosB act-1 – enhances mouse delta FosB homodimer DNA binding | P13346 | purified delta FosB, TAMRA-CDK5 oligo fluorescence polarization; percent of positive-control signal above neutral wells | activation, % at 25 µM | 0.99% of 340,000 active | AID 493131;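 active = mean activation above about 17%, with every replicate also reaching it, limit read from the data, passing the limit was not always enough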
NR3A LBD binder – modulates the human NR3A ligand-binding domain | 2.5% of 340,000 active | Tm shift relative to glycine control, % at 25 µM | NR3A LBD differential scanning fluorimetry, Tm shift; 0% = protein alone, 100% = glycine-bound protein | AID 1259313;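 active = melting temperature shift of at least 10% of the positive control shift, at one fixed dose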
EBNA-1 inhibitor – blocks EBNA-1 binding to DNA; inhibition, % at 14.8 µM; EBNA-1 DNA binding, fluorescence polarization; 0.34% of 300,000 active; in the data active = inhibition above about 28%
ZTA DNA inh – ZTA (EBV) inhibition in EBNA-1 counter-screen; P03206; ZTA-DNA binding, fluorescence polarization; 0.15% of 320,000 active; inhibition, % at 11 µM; AID 2234; in the data active = inhibition above about 33%
Target sequence (P03206 whole entry, looked up): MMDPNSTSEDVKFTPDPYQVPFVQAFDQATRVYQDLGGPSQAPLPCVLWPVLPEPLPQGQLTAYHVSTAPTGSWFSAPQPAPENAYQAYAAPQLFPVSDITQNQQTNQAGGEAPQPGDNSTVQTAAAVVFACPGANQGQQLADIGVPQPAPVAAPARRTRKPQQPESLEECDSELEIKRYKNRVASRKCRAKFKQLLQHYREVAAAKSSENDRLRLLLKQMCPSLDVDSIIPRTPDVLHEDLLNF
TPT1 inh – C. albicans TPT1 enzyme inhibition; recombinant caTPT1, FP RNA substrate dephosphorylation; inhibition, % at 5 µM; 0.81% of 300,000 active; AID 1962;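 active = inhibition above the mean of all tested compounds plus 3 SD, set per screening campaign, cut at about 24% in these data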;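 also: plate controls were DMSO alone for no effect and ferristatin control at 100 nM for full effect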
dFosB act-2 – activators of mouse delta FosB homodimer DNA binding. shares compounds with dFosB act-1. purified delta FosB, TAMRA-CDK5 oligo fluorescence polarization; normalised: neutral wells 0, positive control 100. activation, % at 24.9 µM. 2,400 tested, under 10 active. AID 588690;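 active = highest replicate activation at or above 34% and every replicate reaching that threshold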;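 also: higher polarization means more probe DNA bound by delta FosB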
Numbers without * were called inactive; nt = not tested or not shown.

SMILES	Rpn11 block	dFosB act-1	NR3A LBD binder	EBNA-1 inhibitor	ZTA DNA inh	TPT1 inh	dFosB act-2
CCCn1c(SCC(=O)Nc2ccc(OC)cc2)nnc1-c1ccncc1	-7.6	4.4	0.5	2.1	3.1	-4.1	nt
COc1ccc(O)c(C(=O)c2cnn(C(=O)c3cccc(S(=O)(=O)N(C)C)c3)c2)c1	21.5	36.7*	0.5	nt	nt	nt	1.2
CCOC(=O)C1=CN(Cc2cccc(F)c2)S(=O)(=O)N(C)C1CCc1ccccc1 (stereo unspecified)	3.8	-0.5	0.8	nt	nt	nt	nt
CCCNc1c(NS(=O)(=O)c2ccc3c(c2)CCCC3)c(=O)oc2ccccc12	2.4	59.7*	-4.5	1.8	-5.8	-4.0	5.7
Cc1ccc(C(=O)OCC(=O)Nc2ccc3c(c2)OCCO3)cc1C	-2.9	21.9*	0.4	nt	nt	nt	-14.4
COc1ccccc1NC(=O)Cn1nnc(C(=O)NCCc2ccccc2)c1N	5.7	39.7*	0.5	1.3	9.7	-0.6	1.2
Cc1ccc(C(=O)NCCNS(C)(=O)=O)cc1	-4.7	-5.2	-0.4	-0.2	-32.3	-2.3	nt
O=C(CCCN1C(=O)/C(=C\c2cccc(Br)c2)SC1=S)Nc1cccnc1	15.5	13.5	-5.6	-4.9	18.4	-0.9	nt
CC(C)c1ccc(NC(=O)Cn2nnc(C(=O)NCc3ccc4c(c3)OCO4)c2N)cc1	1.7	30.9*	-11.4	5.1	16.0	0.5	-2.9
Cc1ccc(S(=O)(=O)c2nc(Nc3ccccc3N3CCOCC3)sc2Cl)cc1	-7.3	21.9*	-5.2	6.1	10.3	-5.2	2.8
CCCS(=O)(=O)NC(=O)C1(C)CCN(C(=O)c2ccccc2OC(F)(F)F)C1 (stereo unspecified)	1.1	nt	nt	nt	nt	nt	nt
CN(CC(=O)Nc1cccc(Cl)c1)S(=O)(=O)c1ccc2c(c1)n(C)c(=O)c(=O)n2C	-2.2	46.1*	0.2	-18.1	-5.0	-3.7	-0.1
CN(CCCN1CCCCC1)C(=O)c1cc(COc2ccc(F)cc2F)on1	-0.4	0.3	0.3	16.4	15.6	-2.8	nt
Cc1sc2c(c1C)c(=O)n(-c1cccc(C(F)(F)F)c1)c(=O)n2CC(=O)NCc1ccco1	7.9	56.9*	-1.4	-2.5	19.2	-1.3	0.7
CCOC(=O)N1CCN(CCC(=O)Nc2cc(C)ccc2C)CC1	4.6	4.7	-2.3	-5.9	-8.1	0.3	nt
O=C(NCCCN1CCOCC1)c1cccnc1SCc1ccccc1Cl	-6.1	-0.9	-0.3	-5.8	-5.1	2.8	nt
Cc1ccc(-c2csc(NC(=O)C3=NN(c4ccccc4)C(=O)CC3)n2)cc1	5.9	-1.0	-2.4	9.2	0.4	7.0	nt
Cc1cccc(-c2oc3ccc(-c4ccc5c(c4)OCO5)cc3c2/C=C/c2ccc(N)cc2)c1	11.3	-5.9	3.0	5.1	4.8	0.1	nt
COc1ccc(C(CCN2CCN(c3ccccc3)CC2)c2c(OC)cc(OC)c3c(-c4ccccc4)cc(=O)oc23)cc1 (stereo unspecified)	1.5	19.6*	-1.8	8.5	-3.4	-2.3	2.2
COc1ccc([N+](=O)[O-])cc1NC(=O)c1ccc(Br)s1	-0.2	58.7*	-2.7	-5.5	1.8	-0.5	4.2
c1ccc2oc(-c3ccc(Nc4nc(N5CCCC5)nc(N5CCOCC5)n4)cc3)nc2c1	nt	nt	nt	-20.8	6.0	-6.7	nt
COC(=O)c1c(NC(=O)c2cccc([N+](=O)[O-])c2)sc(C(N)=O)c1C	12.3	28.8*	-0.1	11.2	0.4	7.2	-6.8
Cc1ccc(C(=O)N/N=C\c2cc3c(cc2Br)OCO3)cn1	-4.0	7.3	0.5	22.1	3.0	-4.4	nt
COc1ccc(-c2cc3nc4ccccc4n3c(N)c2C#N)cc1	19.2	19.3*	0.3	1.5	-5.1	0.3	5.6
CC(NC(=O)c1ccco1)C(=O)N1CCCCC1 (stereo unspecified)	1.3	3.0	-1.8	-2.5	-9.2	-6.2	nt
SMILES	Rpn11 block	dFosB act-1	NR3A LBD binder	EBNA-1 inhibitor	ZTA DNA inh	TPT1 inh	dFosB act-2
CCN(CC)c1ccc(C=Nc2cc(C)cc(C)c2)c(O)c1	-4.2	-7.1	-3.5	-3.3	13.9	-0.2	nt
Cc1ccc(NC(=O)Nc2ccc3c(c2)CCC3)cc1	-4.6	3.8	7.8	11.9	8.5	-7.8	nt
CCOc1ccccc1OCCCC(=O)OCC(=O)Nc1cccc(Cl)c1	1.1	-11.2	-7.8	-4.7	-11.2	-1.8	nt
COc1ccc(C(=O)Cn2cnc3ccc(Cl)cc3c2=O)cc1F	8.3	26.0*	-4.1	3.8	9.4	6.1	0.3
CSc1ccccc1NC(=O)Nc1cccc(Cl)c1Cl	0.8	26.5*	-1.2	20.4	1.1	-1.8	-0.1
Cc1cccc(NC(=O)Cn2c(=O)n(CCC(=O)NC3CCCC3)c(=O)c3ccccc32)c1	4.9	42.0*	-0.3	-2.2	12.0	-2.2	1.0
N#C/C(=C\c1ccco1)c1nc2ccccc2s1	10.8	-6.9	-3.6	2.4	3.2	9.6	nt
COc1ccc(C(=O)Nc2ccc(NC(=O)c3ccco3)cc2)cc1	-1.9	51.0*	16.3*	-6.8	4.8	-3.4	1.1
CCOc1ccc(N(CC(=O)NCCc2ccccc2)C(=O)CCC(=O)Nc2cc(C)ccn2)cc1	7.0	-9.9	-0.2	4.7	11.4	0.7	nt
O=C(N/N=C/c1ccc([N+](=O)[O-])cc1)c1ccccc1OCc1ccccc1	-7.2	0.3	-11.0	-4.4	-1.4	1.3	nt
CC(C)C[C@H]1CNC(=S)N1CC1CCCN1C[C@H](Cc1ccccc1)N1C[C@H](Cc2ccc(O)cc2)N(CC2CCCCC2)C1=S (stereo partly specified)	1.8	59.2*	7.9	nt	nt	nt	2.4
CN(C)CCCN(C(=O)c1ccc(C(=O)c2ccccc2)cc1)c1nc2ccc(F)cc2s1	-3.3	30.0*	1.8	-4.9	-7.3	4.9	-0.3
CC(C)C[C@H]1CNC(=S)N1CC1CCCN1C[C@H](CC(C)C)N1C[C@H](Cc2ccc(O)cc2)N(CC2CCCCC2)C1=S (stereo partly specified)	-1.5	27.1*	11.9*	nt	nt	nt	4.5
CCOC(=O)C1(C)CCCN(C(=O)c2ccc(F)cc2Cl)C1 (stereo unspecified)	-3.1	nt	nt	nt	nt	nt	nt
COC(C/C=C\C(=O)[C@@H](C)OCc1ccccc1)OC	nt	nt	nt	-2.6	0.3	-4.5	nt
CC(C)Oc1ccc(C(CC(=O)O)n2cnnn2)cc1 (stereo unspecified)	1.8	1.6	0.7	-2.0	6.5	-1.0	nt
Cc1ccc(NC(=O)c2ncc(Cl)c(Cl)c2Cl)cc1C	0.1	26.4*	0.4	7.5	-3.4	0.3	-0.2
COc1ccc(/C=C/C(=O)NC(=S)Nc2ccccn2)cc1	0.5	17.0*	-5.3	5.6	16.4	-0.7	-0.3
CCCNC(=O)C1(C)CCCN(C(=O)c2cc(C)nn2C(C)(C)C)C1 (stereo unspecified)	-2.5	nt	nt	nt	nt	nt	nt
COc1cccc(NC(=O)NCCC2=CCCCC2)c1	-3.5	-10.0	0.3	8.5	-1.8	-1.1	nt
